About 64,000 (15%) of roughly 420,000 compounds were called active. Roughly 27% stayed inconclusive and do not appear here. Calls follow the shape of the dose curve; as a rule, active = well fitted inhibition curve with a large enough effect; inconclusive = small, poorly fitted or top-dose-only effect; inactive = flat fitted curve, though single readings scatter. Only a sample is shown.
% is scaled to controls: 0 for no effect and ±100 for the full control effect; potency is read from the fitted curve at half-maximal effect.

The experiment is described as follows: qHTS for Inhibitors of human tyrosyl-DNA phosphodiesterase 1 (TDP1): qHTS in cells in absence of CPT. Also: nearly all actives have a fitted effect of over 55% in size. To be noted: DT40 Tdp1-/- hTDP1 cells, no CPT, ATP luminescence, 48 h; activity change, negative = growth inhibition: at 46.2 µM (top of the series). Summed up:
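Growth kinetics read by CellTiter-Glo luminescence after ≥48 hr at 37 °C. Cells: DT40 Tdp1-/- stably carrying human TDP1, 400 per well, compound exposure in the absence of CPT (DMSO vehicle).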
For orientation: In qHTS, concentration-response curves come from the screen itself.
For the molecule `COC(=O)C1C(=O)CC(C)(O)C(C(=O)OC)C1c1ccc2c(c1)OCO2` (stereo not given), the “activity change, negative = growth inhibition” value is -0.751% (inactive).

On to `COc1ccc(-c2csc(C(O)c3cccc(Cl)c3)n2)cn1` (stereo not given), for which the Potency was 20.6 µM (active).

Take `C[C@H]1COC(=O)[C@H](CC(=O)OC(C)(C)C)C/C=C\C[C@@H](CC(=O)N[C@H](CO)Cc2ccccc2)C(=O)N1`: the Potency was 14.6 µM (active).

As for `COc1ccc(OCC(=O)NNC(=O)C2CCC2)cc1`, the “activity change, negative = growth inhibition” value is -5.78% (inactive).

In the case of `CCOC(=O)c1c(-c2cccc(N)c2)cn2ccccc12`, the “activity change, negative = growth inhibition” value is 2.26% (inactive).

Take `COc1cccc(OC)c1C(=O)N1CCN(Cc2ccccc2F)CC1`: the “activity change, negative = growth inhibition” value was -18.9% (inactive).

Consider `O=C(NCc1cccnc1)c1ccc2nc([C@@H]3O[C@H](CO)[C@H](O)[C@H](O)[C@H]3O)[nH]c2c1`, for which the “activity change, negative = growth inhibition” value is -3.78% (inactive).

Turning to `CCOc1cc(/C=N/O)ccc1OCc1ccccc1F`, the “activity change, negative = growth inhibition” value is -23.7% (inactive).

On to `COc1ccc(NC(=O)Nc2cccc3cccnc23)cc1`, for which the “activity change, negative = growth inhibition” value was -8.75% (inactive).

Regarding `COCCCn1c(=O)/c(=C/c2ccccc2OC(C)C)s/c1=C(\C#N)C(=O)Nc1ccc(C(=O)O)cc1`, the Potency is 20.6 µM (active).

`COC(=O)c1ccc(-n2cnc3ccccc32)nc1`: the “activity change, negative = growth inhibition” value was 0.376% (inactive).

In the case of `O=S1(=O)CC(N2CCN(CCO)CC2)CN1Cc1cn(Cc2ccc(Cl)cc2)nn1` (stereo not given), the “activity change, negative = growth inhibition” value was -19.6% (inactive).

Consider `O=S(=O)(c1ccccc1)N1CN(Cc2ccc(F)cc2)c2nc3ccccc3nc21`, for which the “activity change, negative = growth inhibition” value was -29.9% (inactive).

For the molecule `Cc1ccc(OCCC(=O)Nc2ccc(S(=O)(=O)Nc3nccs3)cc2)cc1`, the “activity change, negative = growth inhibition” value is 22.2% (inactive).

`Cc1ccsc1/C=N/NC(=O)Cc1cc(=O)[nH][nH]1`: the “activity change, negative = growth inhibition” value was 15.7% (inactive).

For the molecule `Cc1nn(Cc2ccc(F)cc2)c(C)c1NC(=O)c1cc(CC(C)C)on1`, the Potency is 20.6 µM (active).

With `COc1cc(/C=N/NC(=O)CNC(=O)c2ccncc2)ccc1OC(C)=O`, the “activity change, negative = growth inhibition” value is 5.66% (inactive).

On to `S=c1[nH]nc2c3c4c(sc3ncn12)CCCC4`, for which the “activity change, negative = growth inhibition” value was -22.7% (inactive).

Regarding `COc1ccc2oc(C(=O)NCc3ccco3)c(C)c2c1`, the “activity change, negative = growth inhibition” value was 20.9% (inactive).

Take `COc1ccc(C(=O)OCC(=O)Nc2cc(C)on2)cc1F`: the “activity change, negative = growth inhibition” value is 0.457% (inactive).

On to `O=C(CNC(=O)Cc1ccccc1)N=Nc1c(O)[nH]c2ccc(Br)cc12`, for which the “activity change, negative = growth inhibition” value was -29.5% (inactive).

On to `CCn1nnc(NC(=O)c2cc(Cl)c(OC)c(Cl)c2)n1`, for which the “activity change, negative = growth inhibition” value was -21.1% (inactive).

In the case of `Fc1cc(Br)ccc1NC(=S)Nc1cccnc1`, the “activity change, negative = growth inhibition” value is -4.8% (inactive).

`CCn1c(CNS(=O)(=O)c2ccc(Cl)cc2)n[nH]c1=S`: the “activity change, negative = growth inhibition” value is 1.74% (inactive).

With `Cc1ccc(CNC(=O)CSc2nnc3c(n2)[nH]c2ccc(F)cc23)cc1`, the “activity change, negative = growth inhibition” value was 4.95% (inactive).

In the case of `O=C1OCCOC2CCCc3oc(-c4ccccc4)c1c32` (stereo not given), the “activity change, negative = growth inhibition” value was -25% (inactive).

`Cn1c(=O)c2ccccc2n(CC(=O)Nc2ccc3c(c2)OCCO3)c1=O`: the Potency is 9.2 µM (active).

As to `O=C(Nc1cccc(F)c1)c1cc(-c2ccco2)nc2ccccc12`, the “activity change, negative = growth inhibition” value is -5.25% (inactive).

As to `CCOC(=O)Nc1ccc2c(c1)N(C(=O)CCCl)c1ccccc1[S@]2=O`, the Potency was 3.66 µM (active).

Consider `CCCCOc1ccc(CSC(=N)N)cc1[N+](=O)[O-]`, for which the Potency was 11.6 µM (active).

Regarding `CCn1ccnc1CN(C)Cc1nc(-c2ccc3c(c2)OCO3)no1`, the “activity change, negative = growth inhibition” value is -24.4% (inactive).

In the case of `O=C(CCl)Nc1ccc(Sc2ccc(NC(=O)CCl)cc2)cc1`, the Potency was 5.17 µM (active).

As for `CN(c1ccccc1)S(=O)(=O)c1ccc(C(=O)N2CCN(c3ccccc3Cl)CC2)cc1`, the Potency is 20.6 µM (active).

As to `O=C(NCCOc1ccccc1Cl)C(=O)Nc1ccccc1`, the Potency is 18.4 µM (active).

With `COc1ccc(-c2nn3c(=O)cc(CN4CCN(C(=O)c5ccc(OC)c(OC)c5)CC4)nc3s2)cc1`, the “activity change, negative = growth inhibition” value was -28.5% (inactive).

As to `COCCNS(=O)(=O)c1cc(Br)ccc1OC`, the “activity change, negative = growth inhibition” value was 8.91% (inactive).

Regarding `CCn1c(C(C)NC(=O)c2ccc(C)cc2)n[nH]c1=S` (stereo not given), the “activity change, negative = growth inhibition” value was -9.48% (inactive).

With `NS(=O)(=O)c1ccc(NC(=S)N2CCCC2)cc1`, the “activity change, negative = growth inhibition” value is 17.6% (inactive).

`O=C(Nc1nnc(CCc2ccccc2)s1)C1CCCO1` (stereo not given): the “activity change, negative = growth inhibition” value was -8.27% (inactive).

In the case of `CCOC(=O)c1cc2occc2n1CC(=O)N1CCN(C(=O)c2ccco2)CC1`, the “activity change, negative = growth inhibition” value is -21.7% (inactive).

As for `CSc1ccc(CN2CCC2(C)C(=O)NCc2ccccc2Br)cc1` (stereo not given), the Potency is 23.1 µM (active).

Take `C/C(CC(C)C)=N\Oc1nc(C)cc(C)n1`: the “activity change, negative = growth inhibition” value is -3.44% (inactive).

`CC(C)(C)c1ccc(S(=O)(=O)NC(=O)C2(C)CCN2C(=O)CC2CC2)cc1` (stereo not given): the “activity change, negative = growth inhibition” value was -2.27% (inactive).

`CCn1c(C)nc2cc(C(=O)NNS(=O)(=O)c3ccc(C)cc3C)ccc21`: the “activity change, negative = growth inhibition” value was -17.1% (inactive).

For the molecule `COc1ccc(C(=O)NCCn2nc(C)cc2C)cc1OC1CCN(C(C)=O)CC1`, the “activity change, negative = growth inhibition” value is -18.1% (inactive).

For `COCCCNC(=O)COc1cc(C)c(Cl)c(C)c1`, the “activity change, negative = growth inhibition” value is -17.2% (inactive).

Consider `O=C(O)c1cc(Cl)c(Cl)cc1C(=O)Nc1cccc2ncccc12`, for which the “activity change, negative = growth inhibition” value is -3.56% (inactive).

As to `O=C1O/C(=C\c2ccc(O)cc2)C(O)=C1c1ccc(O)cc1`, the “activity change, negative = growth inhibition” value is -6.83% (inactive).

As to `COC(=O)c1ccc(C2C(Oc3ccccc3C)C(=O)N2CCc2ccc(OC)c(OC)c2)cc1` (stereo not given), the Potency was 14.6 µM (active).

On to `Cc1cccc(CN2CCC(n3nccc3NC(=O)c3ccccc3C)CC2)n1`, for which the “activity change, negative = growth inhibition” value was 0.0568% (inactive).

Regarding `Cc1cc(C)nc(SCc2cn3c(C)cc(C)nc3n2)n1`, the “activity change, negative = growth inhibition” value was -8.17% (inactive).

With `CCc1nc2c(OCc3ccc(C(F)(F)F)cc3)cccn2c1N(C)C(=O)CC(C)C`, the Potency was 20.6 µM (active).

As to `CCOc1ccc(S(=O)(=O)Nc2ccc(OC)nc2)cc1`, the Potency was 23.1 µM (active).

As for `COC(=O)COc1cccc2c(=O)n(CC(=O)NCc3ccccc3)ccc12`, the Potency was 2.06 µM (active).

Turning to `COc1ccc(CCNS(=O)(=O)c2ccc(Cl)s2)cc1OC`, the “activity change, negative = growth inhibition” value is -25.5% (inactive).

With `O=C1NC(c2ccncc2)Nc2sc3c(c21)CCCC3` (stereo not given), the “activity change, negative = growth inhibition” value was -11.1% (inactive).

Regarding `CCOC(=O)C(Sc1ncc(C#N)c(N)n1)C(C)C` (stereo not given), the “activity change, negative = growth inhibition” value is -16.3% (inactive).

Consider `CCOC(=O)[C@@H]1[C@H]2COc3cc(OC)ccc3[C@@H]2N2C(=O)N(c3cccc(C)c3)C(=O)[C@@]12C`, for which the “activity change, negative = growth inhibition” value is -25.7% (inactive).

Take `COc1ccccc1CNc1ncnc2ccc(-c3ccc4c(c3)OCO4)cc12`: the “activity change, negative = growth inhibition” value is -26.4% (inactive).

For `COc1cccc(CNC(=O)CCN2C(=S)NC(C)(C)CC2C)c1` (stereo not given), the “activity change, negative = growth inhibition” value is 12.4% (inactive).

As for `Nc1nc(SCC(=O)Nc2cc(C(F)(F)F)ccc2Cl)[nH]c(=O)c1NC(=O)c1ccco1`, the “activity change, negative = growth inhibition” value was -0.773% (inactive).

As for `CS(=O)(=O)c1ccc2nc(NC(=O)c3ccc(Cl)nc3)sc2c1`, the “activity change, negative = growth inhibition” value was -20% (inactive).

Take `O=C1OC(C(=O)Nc2cccc(Br)c2)Cc2ccccc21` (stereo not given): the “activity change, negative = growth inhibition” value was 1.96% (inactive).

`COCC1CCN(C(=O)c2ccc3oc(Cc4ccccc4)nc3c2)C1` (stereo not given): the “activity change, negative = growth inhibition” value is 5.22% (inactive).

On to `CCCc1nnc(SCC(=O)N2C(C)CCCC2C)n1CC` (stereo not given), for which the “activity change, negative = growth inhibition” value is -0.484% (inactive).

The record behind these values is PubChem BioAssay AID686978 (National Center for Advancing Translational Sciences (NCATS), 2013).
